Here are results for 13 compounds from PubChem BioAssay (NCI).

The panel holds about 83,000 compounds, 20% with a hit somewhere; the sample as a whole holds those more often.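 Values shown are percent growth following 48 h exposure of cells in 96-well plates to a single concentration of compound; below 10 was considered active.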 Values without a mark were called inactive. Calls of active or inactive are those of the source.

Some test systems named below: DU-145 prostate; K-562 leukemia; MALME-3M melanoma; MDA-MB-231 breast; RXF 393 renal; SF-268 CNS; SF-295 CNS; SF-539 CNS; UACC-257 melanoma; M14 melanoma.
Holding throughout (experiment): NCI-60 one-dose screen, 48 h (100 = growth as untreated, 0 = no growth, -100 = all killed)
Common to all, as to conditions: 10 µM unless noted

Consider `O=C1OCC2=C1C(c1cccc(C(F)(F)F)c1)c1cc3c(cc1N2CCO)OCCO3` (stereo not given), for which the growth in the experiment on DU-145 prostate is 16%; with K-562 leukemia, 9.6% (active); with MALME-3M melanoma it was 49.5%; with MDA-MB-231 breast it was 37.6%; with RXF 393 renal, 10.9%; in the experiment on SF-268 CNS, 38.8%. Moreover, the growth in the experiment with SF-295 CNS was 0.743% (active); in the experiment on SF-539 CNS, -8.3% (active); in the experiment with UACC-257 melanoma, 65.3%; in the experiment on M14 melanoma, -6.89% (active).
On to `Cc1cc2nc(C(Cl)Cl)nc(-c3ccc(Cl)cc3)n2n1`, for which the growth in the experiment on DU-145 prostate was -3.35% (active); with K-562 leukemia, 12.2%; with MALME-3M melanoma, -16.5% (active); in the experiment on MDA-MB-231 breast, -2.03% (active); in the experiment with RXF 393 renal, -74.4% (active); with SF-268 CNS it was 7.03% (active). Also, the growth with SF-295 CNS is 2.71% (active); in the experiment with SF-539 CNS it was 3.16% (active); in the experiment on UACC-257 melanoma, 30.9%; with M14 melanoma, -20.3% (active).
Regarding `CCC(=O)Oc1cc(Cl)c(Cl)cc1Cl`, the growth in the experiment on DU-145 prostate was 103%; with K-562 leukemia, 101%; with MALME-3M melanoma it was 108%; in the experiment with MDA-MB-231 breast, 114%; in the experiment on RXF 393 renal, 113%; in the experiment with SF-268 CNS, 97.9%. Further, the growth in the experiment on SF-295 CNS is 96%; in the experiment on SF-539 CNS, 97.1%; in the experiment with UACC-257 melanoma, 95.8%; in the experiment on M14 melanoma, 99.5%.
As for `Cn1cc(-c2csc(-c3cn(CCOC(N)=O)c4ccccc34)n2)c2cccnc21`, the growth with DU-145 prostate is 103%; with K-562 leukemia, 27.3%; in the experiment with MALME-3M melanoma, 66.4%; with MDA-MB-231 breast, 80.4%; in the experiment with RXF 393 renal, 91.4%; in the experiment with SF-268 CNS, 95.8%. In addition, the growth with SF-295 CNS is 86.2%; in the experiment on SF-539 CNS it was 92.7%; in the experiment on UACC-257 melanoma, 88%; in the experiment with M14 melanoma, 71.1%.
On to `N#C/C(=C\c1ccc(Br)cc1)n1nnc2c(F)cccc21`, for which the growth in the experiment on DU-145 prostate was 5.36% (active); in the experiment on K-562 leukemia, 12%; with MALME-3M melanoma, -2.35% (active); with MDA-MB-231 breast, -10.6% (active); in the experiment with RXF 393 renal, -57.9% (active); in the experiment with SF-268 CNS it was 20.3%. Besides, the growth in the experiment on SF-295 CNS is 24.7%; in the experiment with SF-539 CNS, -7.82% (active); in the experiment on UACC-257 melanoma, -10.7% (active); with M14 melanoma it was 2.49% (active).
In the case of `Fc1ccc(NC(c2ccc(F)cc2)C2CCN(CCCCc3ccccc3)CC2)cc1` (stereo not given), the growth in the experiment with DU-145 prostate was 19.3%; in the experiment on K-562 leukemia, -29.1% (active); in the experiment on MALME-3M melanoma it was 32.6%; in the experiment with MDA-MB-231 breast, 6.83% (active); in the experiment with RXF 393 renal, 10.9%; with SF-268 CNS it was 44.2%. The growth in the experiment with SF-295 CNS was 34.6%; in the experiment with SF-539 CNS it was 40.5%; with UACC-257 melanoma, 60.7%; in the experiment on M14 melanoma it was 24.7%.
For the compound `COc1ccc(C(=O)N/N=C/c2ccc(O)cc2O)cc1Nc1ccnc(C(F)(F)F)c1`, the growth in the experiment on DU-145 prostate is 48.1%; with K-562 leukemia it was 26.6%; in the experiment with MALME-3M melanoma, 9.52% (active); in the experiment with MDA-MB-231 breast, 51.6%; in the experiment with RXF 393 renal it was 49%; in the experiment on SF-268 CNS, 49.9%. Further, the growth is 22.7% with SF-295 CNS, 10.3% in the experiment on SF-539 CNS, 33.1% in the experiment on UACC-257 melanoma and 2.43% (active) in the experiment on M14 melanoma.
For the compound `COc1ccc(Oc2nc(Nc3ccc(N4CCOCC4)cc3)ncc2NC(=O)c2cc(OC)cc(OC)c2)cc1`, the growth with DU-145 prostate is 98.7%; with K-562 leukemia, 58.3%; in the experiment on MALME-3M melanoma it was 108%; in the experiment with MDA-MB-231 breast, 85.2%; in the experiment with RXF 393 renal, 52.3%; in the experiment on SF-268 CNS it was 90%. Further, the growth with SF-295 CNS was 94%; in the experiment with SF-539 CNS, 87.2%; in the experiment on UACC-257 melanoma, 99%; with M14 melanoma, 91.4%.
Take `O=C1c2cccc3cccc(c23)C(=O)N1N1C(=O)c2cccc3c(N4CCNCC4)ccc(c23)C1=O`: the growth in the experiment on DU-145 prostate is 107%; in the experiment on K-562 leukemia, -59.2% (active); in the experiment with MALME-3M melanoma it was 88.9%; in the experiment with MDA-MB-231 breast, 85.8%; in the experiment with RXF 393 renal, 101%; in the experiment with SF-268 CNS, 88.7%. Besides, the growth was 101% with SF-295 CNS, 100% in the experiment on SF-539 CNS, 95.2% in the experiment with UACC-257 melanoma and 96.6% with M14 melanoma.
Regarding `[2H]C([2H])([2H])Oc1cccc(/C=C/C(=O)/C=C(/C=C/c2cccc(OC([2H])([2H])[2H])c2OC([2H])([2H])[2H])OB(F)F)c1OC([2H])([2H])[2H]`, the growth with DU-145 prostate was 88.3%; in the experiment on K-562 leukemia it was 65.2%; in the experiment with MALME-3M melanoma it was 75.9%; in the experiment on MDA-MB-231 breast it was 88%; with RXF 393 renal it was 121%; in the experiment with SF-268 CNS, 98%. The growth in the experiment with SF-295 CNS was 103%; with SF-539 CNS it was 92.2%; with UACC-257 melanoma it was 64.5%; in the experiment with M14 melanoma, 92.8%.
As to `N=C(N)c1ccc(-c2ccc(-c3ccc(Cl)c(Cl)c3)s2)cc1`, the growth is -88.9% (active) in the experiment on DU-145 prostate; -11.6% (active) in the experiment with K-562 leukemia; 78.7% with MALME-3M melanoma; -20.2% (active) in the experiment with MDA-MB-231 breast; 77.9% in the experiment on RXF 393 renal; 56.2% in the experiment on SF-268 CNS. Besides, the growth was 35.5% in the experiment on SF-295 CNS, 52.7% in the experiment with SF-539 CNS, 96.6% in the experiment with UACC-257 melanoma and 38.1% with M14 melanoma.
Regarding `O=C(CN1C(=O)S/C(=C\C(Cl)=C\c2ccccc2)C1=O)NCCCn1ccnc1`, the growth with DU-145 prostate is 31.5%; with K-562 leukemia it was 5.22% (active); in the experiment on MALME-3M melanoma, 25.4%; in the experiment with MDA-MB-231 breast, 21.5%; in the experiment with RXF 393 renal it was -25.9% (active); in the experiment with SF-268 CNS it was 86.7%. Further, the growth in the experiment on SF-295 CNS was 79.8%; in the experiment on SF-539 CNS it was 15.2%; with UACC-257 melanoma it was 75.1%; in the experiment on M14 melanoma it was 21.3%.
In the case of `CC[C@H](C)[C@H](NC(=O)[C@@H](N)CCC(N)=O)C(=O)N[C@@H](Cc1ccc(O)cc1)C(=O)N[C@@H](CCCCN)C(=O)N[C@@H](CCCCN)C(=O)N[C@@H](Cc1ccc(O)cc1)C(=O)N[C@@H](CCCNC(=N)N)C(=O)N[C@H](C(=O)N[C@@H](Cc1c[nH]c2ccccc12)C(=O)N[C@@H](Cc1ccc(O)cc1)C(=O)N[C@@H](CCCNC(=N)N)C(=O)N[C@@H](CCCCN)C(=O)N[C@@H](C)C(=O)N[C@@H](Cc1c[nH]c2ccccc12)C(=O)N[C@@H](CCCCN)C(=O)N[C@H](C(=O)N[C@@H](CC(C)C)C(=O)NCC(=O)N[C@@H](CCCCN)C(=O)N[C@H](C(N)=O)C(C)C)C(C)C)[C@@H](C)O`, the growth with DU-145 prostate is 6.03% (active); in the experiment on K-562 leukemia it was 5.04% (active); in the experiment with MALME-3M melanoma it was -30.6% (active); in the experiment on MDA-MB-231 breast it was -29.7% (active); in the experiment on RXF 393 renal it was 11.4%; in the experiment with SF-268 CNS it was -29.8% (active). Besides, the growth in the experiment on SF-295 CNS was 34.6%; in the experiment on SF-539 CNS, -40.7% (active); with UACC-257 melanoma it was 66.2%; in the experiment with M14 melanoma it was -11.8% (active).
